Source: the supplement of paper PMC12494721
Counter-ions that a name gives are not always drawn.

System: Clostridium sporogenes DSM 1664
Assay: growth (OD595) fold change vs plate DMSO controls (fold change (ratio)); higher = more growth
Details: incubation time: 27 h, anaerobic, 37 °C
Method in brief: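 To obtain OD, 595 nm absorbance readings were blank-subtracted, corrected for compound background using 20 µM compound solutions in water, and multiplied by a calibration factor of 5. They came from 96-well mGAM cultures grown anaerobically for 27 h at 37 °C and shaken before reading. Growth is the fold change relative to the median of plate DMSO controls. Two biological replicates were averaged, and fold changes above 1.5 were set to NA.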

First: OC[C@H]1O[C@@H](O[C@H]2[C@H](O)[C@@H](O)[C@H](O)O[C@@H]2CO)[C@H](O)[C@@H](O)[C@H]1O [Lactose] (50 µM)
Second: CN[C@@H]1[C@@H](O[C@H]2O[C@H](CO)[C@@H](N)[C@H](O)[C@H]2O)OC2C[C@@H](N)[C@@H](O[C@H]3[C@H](O)[C@@H](O)[C@H](N)C[C@@H]3N)OC2[C@@H]1O (some centres undefined) [Apramycin] (20 µM)
The growth of the first is lower: 0.993 for the first, 1.18 for the second.

First: C[C@@]12CC[C@@H]3[C@@](CC[C@H]4[C@@]3(C)CCC[C@@]4(C)C(=O)O)(CC1=O)C2 [Iso-Steviol] (50 µM)
Second: C[C@H](CCC(=O)O)[C@H]1CC[C@H]2[C@@H]3C(=O)C[C@@H]4CC(=O)CC[C@]4(C)[C@H]3CC(=O)[C@]12C [Dehydrocholic acid] (20 µM)
The growth of the first is higher: 1.08 for the first, 0.917 for the second.

Going from CCCCOc1ccc(C(=O)CCN2CCCCC2)cc1 [Dyclonine hydrochloride] (20 µM) to CCCCOc1ccc(CC(=O)NO)cc1 [Bufexamac] (20 µM), the growth falls from 1.17 to 0.989.

Compared with CN(C)c1nc(N(C)C)nc(N(C)C)n1 [Altretamine] (20 µM), C[C@@H](O)[C@H]1C(=O)N2C(C(=O)O)=C(S[C@@H]3CN[C@H](C(=O)N(C)C)C3)[C@H](C)[C@H]12 [Meropenem] (20 µM) is lower in growth: 0.899 for the first, 0 for the second.

Compared with c1ccc(CNc2ncnc3nc[nH]c23)cc1 [Aminopurine, 6-benzyl] (20 µM), NNc1nncc2ccccc12 [Hydralazine hydrochloride] (20 µM) is lower in growth: 1.09 for the first, 0.972 for the second.

Compared with OCCN1CCN(CC/C=C2/c3ccccc3Sc3ccc(C(F)(F)F)cc32)CC1 [Flupentixol dihydrochloride cis-(Z)] (20 µM), Cc1c(OCC(F)(F)F)ccnc1C[S+]([O-])c1nc2ccccc2[nH]1 (centres undefined) [Lansoprazole] (20 µM) is lower in growth: 1.03 for the first, 1 for the second.

Cc1onc(-c2ccccc2)c1C(=O)N[C@@H]1C(=O)N2[C@@H]1SC(C)(C)[C@@H]2C(=O)O [Oxacillin sodium] (20 µM) and CCOc1ccc2ccccc2c1C(=O)N[C@@H]1C(=O)N2[C@@H]1SC(C)(C)[C@@H]2C(=O)O [Nafcillin sodium salt monohydrate] (20 µM) are the same in growth: 0 for the first, 0 for the second.

First: Cc1ccc(Cl)c(Nc2ccccc2C(=O)O)c1Cl [Meclofenamic acid sodium salt monohydrate] (20 µM)
Second: O=C(O)CCC(=O)c1ccc(-c2ccccc2)cc1 [Fenbufen] (20 µM)
The growth of the first is lower: 1.01 for the first, 1.02 for the second.

Compared with Clc1ccc(C(Cn2ccnc2)OCc2c(Cl)cccc2Cl)c(Cl)c1 (centres undefined) [Isoconazole] (20 µM), CCN(CCO)CCCC(C)Nc1ccnc2cc(Cl)ccc12 (centres undefined) [Hydroxychloroquine sulfate] (20 µM) is higher in growth: 0.999 for the first, 1.08 for the second.

First: C[C@]12CCC(=O)C=C1C=C[C@@H]1[C@@H]2CC[C@@]2(C)[C@H]1CC[C@@]21CCC(=O)O1 [Canrenone] (20 µM)
Second: COc1c(N2CCNC(C)C2)c(F)cc2c(=O)c(C(=O)O)cn(C3CC3)c12 (centres undefined) [Gatifloxacin] (20 µM)
The growth of the first is higher: 1.01 for the first, 0.0115 for the second.

Compared with COc1cc(C(=O)OCCCN2CCCN(CCCOC(=O)c3cc(OC)c(OC)c(OC)c3)CC2)cc(OC)c1OC [Dilazep dihydrochloride] (20 µM), COc1cc(/C=C/C(=O)N2CCN(CC(=O)N3CCCC3)CC2)cc(OC)c1OC [Cinepazide maleate] (20 µM) is higher in growth: 1.06 for the first, 1.13 for the second.

First: CCOC(=O)n1ccn(C)c1=S [Carbimazole] (20 µM)
Second: CCOc1ccc(NC(N)=O)cc1 [(4-Ethoxyphenyl)urea] (50 µM)
The growth of the first is lower: 0.973 for the first, 1.13 for the second.

Compared with CCOC(=O)CC(=O)N1CCSC1COc1ccccc1OC (centres undefined) [Moguisteine] (20 µM), COc1ccccc1O [Guaiacol] (20 µM) is higher in growth: 0.961 for the first, 0.997 for the second.

Compared with Cn1c(=O)cc(N2CCC[C@@H](N)C2)n(Cc2ccccc2C#N)c1=O [Alogliptin benzoate] (20 µM), CN1CCOC(c2ccccc2)c2ccccc2C1 (centres undefined) [Nefopam hydrochloride] (20 µM) is higher in growth: 1.06 for the first, 1.09 for the second.

Going from Nc1nc(F)nc2c1ncn2[C@@H]1O[C@H](CO)[C@@H](O)[C@@H]1O [Fludarabine] (20 µM) to Nc1ccn([C@@H]2O[C@H](CO)[C@@H](O)C2(F)F)c(=O)n1 [Gemcitabine] (20 µM), the growth falls from 0.775 to 0.371.

Going from CCN(Cc1ccncc1)C(=O)C(CO)c1ccccc1 (centres undefined) [Tropicamide] (20 µM) to CC(C)NC[C@H](O)COc1cccc2ccccc12 [(S)-(-)-Propranolol hydrochloride] (20 µM), the growth rises from 0.93 to 0.943.

Compared with CNC1(C)C2CCC(C2)C1(C)C (centres undefined) [Mecamylamine hydrochloride] (20 µM), CCCC(CCC)C(=O)O[C@H]1C[C@H]2CC[C@@H](C1)[N+]2(C)C [Anisotropine Methylbromide] (20 µM) is higher in growth: 1.03 for the first, 1.04 for the second.

Compared with CC1=NN(c2ccccc2)C(=O)C1 [Edaravone] (20 µM), c1ccc2cc3c(ccc4ccccc43)cc2c1 [Benz[a]anthracene] (20 µM) is higher in growth: 0.889 for the first, 1.13 for the second.

Going from OC(CNCC(O)C1CCc2cc(F)ccc2O1)C1CCc2cc(F)ccc2O1 (centres undefined) [Nebivolol hydrochloride] (20 µM) to O=C(O)Cc1cc(I)c(Oc2ccc(O)c(I)c2)c(I)c1 [Tiratricol] (20 µM), the growth falls from 1.15 to 0.903.

For COc1ccc(CC2c3cc(OC)c(OC)cc3CC[N+]2(C)CCC(=O)OCCCCCOC(=O)CC[N+]2(C)CCc3cc(OC)c(OC)cc3C2Cc2ccc(OC)c(OC)c2)cc1OC (centres undefined) [Atracurium besylate] (20 µM), the growth was 0.945.
